The values that follow come from the antibiotic and cytotoxicity screens of Wong et al. (2023).

Among all 39,000 compounds or so, about 1,500 (3.8%) were called active. Many of the other results were omitted from the sample, so actives are more common in it than they were.

The assay deals with HSkMC (human skeletal muscle cells). As to the kind of experiment: cytotoxicity call (relative viability < 0.9). Conditions: 10 µM.
With `C[C@H](CO)N1C[C@H](C)[C@@H](CN(C)Cc2ccc(Cl)c(Cl)c2)Oc2ccc(NC(=O)CCC(F)(F)F)cc2CC1=O`, the cytotoxicity call is “inactive”.

Regarding `COc1ccc(C#Cc2ccc([C@@H]3[C@H]4CN(S(=O)(=O)c5cn(C)cn5)CCCCN4[C@H]3CO)cc2)cc1`, the cytotoxicity call is “inactive”.

`Cc1ccc(S(=O)(=O)N(C)C[C@@H]2Oc3c(NS(=O)(=O)c4ccccc4)cccc3C(=O)N([C@@H](C)CO)C[C@H]2C)cc1`: the cytotoxicity call was “inactive”.

Regarding `COc1ccc(NC(=O)N(C)C[C@H]2Oc3ncc(C#CCN(C)C)cc3C(=O)N([C@@H](C)CO)C[C@@H]2C)cc1`, the cytotoxicity call is “inactive”.

For `C[C@H]1CN([C@@H](C)CO)C(=O)Cc2cc(NC(=O)Nc3ccc4c(c3)OCO4)ccc2O[C@H]1CN(C)Cc1ccc(-c2ccccc2)cc1`, the cytotoxicity call is “inactive”.

`O=C(O)CNC(=O)c1[nH]nc2ccccc12`: the cytotoxicity call was “inactive”.

For `C[C@@H]1CN([C@@H](C)CO)C(=O)Cc2cc(NC(=O)Nc3ccc4c(c3)OCO4)ccc2O[C@@H]1CN(C)Cc1ccc(Cl)c(Cl)c1`, the cytotoxicity call was “inactive”.

Turning to `CCC(=C(c1ccccc1)c1ccc(OCCN(C)C)cc1)c1ccccc1.O=C(O)CC(O)(CC(=O)O)C(=O)O`, the cytotoxicity call is “inactive”.

With `C[C@@H]1CCCCO[C@@H](CN(C)C(=O)C2CCCCC2)[C@@H](C)CN([C@@H](C)CO)C(=O)c2cc(NC(=O)Nc3ccc4c(c3)OCO4)ccc2O1`, the cytotoxicity call was “inactive”.

Turning to `C[C@@H]1CN([C@@H](C)CO)C(=O)c2cc(NC(=O)Cc3ccccc3)ccc2O[C@@H](C)CCCCO[C@@H]1CN(C)C(=O)Nc1ccccc1`, the cytotoxicity call was “inactive”.

Regarding `C[C@H](CO)N1C[C@H](C)[C@@H](CN(C)C(=O)Nc2ccccc2)Oc2ccc(NS(C)(=O)=O)cc2C1=O`, the cytotoxicity call is “inactive”.

For the compound `CCN(CC)CCNC(=O)c1c(C)[nH]c(/C=C2/C(=O)Nc3ccc(-c4csc(-c5ccccc5)n4)cc32)c1C`, the cytotoxicity call was “active”.

Consider `COc1ccc(NC(=O)Nc2ccc3c(c2)CC(=O)N([C@@H](C)CO)C[C@@H](C)[C@@H](CN(C)Cc2ccc(C(F)(F)F)cc2)O3)cc1`, for which the cytotoxicity call is “inactive”.

Consider `C[C@@H]1CCCCO[C@H](CN(C)Cc2ccc(Cl)c(Cl)c2)[C@H](C)CN([C@@H](C)CO)C(=O)c2cc(NC(=O)Nc3ccc4c(c3)OCO4)ccc2O1`, for which the cytotoxicity call is “active”.

`O=C(C[C@H]1CC[C@@H]2[C@H](COC[C@H](O)CN2S(=O)(=O)c2ccccc2)O1)NCc1ccc(-c2ccccc2)cc1`: the cytotoxicity call was “inactive”.

On to `CN(C)c1nc(SCCO)nc(N(C)C)n1`, for which the cytotoxicity call is “inactive”.

In the case of `CC(C)NC(=O)N(C)C[C@H]1OCc2cn(nn2)CCCC(=O)N([C@H](C)CO)C[C@H]1C`, the cytotoxicity call was “inactive”.

As for `C[C@@H]1CN([C@@H](C)CO)C(=O)c2c(c3ccccc3n2C)-c2ccccc2CO[C@H]1CN(C)C(=O)c1cc(Cl)cc(Cl)c1`, the cytotoxicity call was “inactive”.

For the compound `C=CCC[C@H](Cc1ccc(F)cc1)C(=O)OC[C@@H](NC(=O)[C@@H](CC=C)CC(=O)N(CCO)Cc1ccccc1)c1ccccc1`, the cytotoxicity call was “active”.

`C[C@@H]1CN([C@@H](C)CO)C(=O)c2cc(NS(=O)(=O)c3ccc(F)cc3)ccc2O[C@@H](C)CCCCO[C@@H]1CN(C)C(=O)Nc1cccc2ccccc12`: the cytotoxicity call is “inactive”.

For `CCS(=O)(=O)N(C)C[C@@H]1OCc2ccccc2-c2c(n(C)c3ccccc23)C(=O)N([C@@H](C)CO)C[C@@H]1C`, the cytotoxicity call is “inactive”.

Turning to `COC[C@@H]1CN(C(=O)[C@H]2CCCN2C)N1`, the cytotoxicity call is “inactive”.

Take `c1ccc(CNc2nn[nH]n2)cc1`: the cytotoxicity call is “inactive”.

Turning to `C[C@H](CO)N1C[C@H](C)[C@H](CN(C)C(=O)Nc2ccc(F)cc2)Oc2c(NC(=O)Nc3ccc(C(F)(F)F)cc3)cccc2C1=O`, the cytotoxicity call was “active”.

On to `C[C@H]1CCCCO[C@@H](CN(C)C(=O)Nc2ccc(F)cc2)[C@@H](C)CN([C@@H](C)CO)C(=O)c2cc(NS(=O)(=O)c3cccs3)ccc2O1`, for which the cytotoxicity call was “inactive”.

With `COc1ccc2c3c([nH]c2c1)[C@@H](CO)N(CC1CCCCC1)C[C@]13CCN(CC1)C(=O)NC1CCCC1`, the cytotoxicity call is “inactive”.

Consider `COc1c(-c2coc3cc4c(cc3c2=O)CC(O)C(C)(C)O4)ccc2c1C=CC(C)(C)O2` (centres undefined), for which the cytotoxicity call was “active”.

As to `COc1ccc(CN(C)C[C@@H]2OCCCC[C@H](C)Oc3ccc(NC(=O)Nc4cccc5ccccc45)cc3C(=O)N([C@@H](C)CO)C[C@@H]2C)cc1`, the cytotoxicity call is “active”.

In the case of `O=C(C[C@@H]1CC[C@@H]2[C@H](COC[C@H](O)CN2C(=O)Nc2ccc(F)cc2)O1)NCCCN1CCOCC1`, the cytotoxicity call is “inactive”.

In the case of `C[C@H](CO)N1C[C@H](C)[C@@H](CN(C)Cc2ccc(Cl)c(Cl)c2)Oc2ccc(NS(=O)(=O)c3ccc(F)cc3)cc2C1=O`, the cytotoxicity call is “inactive”.

Take `COc1ccc(S(=O)(=O)Nc2ccc3c(c2)CC(=O)N([C@H](C)CO)C[C@@H](C)[C@H](CN(C)Cc2ccc(-c4ccccc4)cc2)O3)cc1`: the cytotoxicity call was “active”.

`OS(=O)(=O)c1ccc(cc1)/C/1=C\2/N/C(=C(\C3=N/C(=C(/c4ccc(cc4)S(=O)(=O)O)c4ccc([nH]4)/C(=C\4/C=CC1=N4)c1ccc(cc1)S(=O)(=O)O)C=C3)c1ccc(cc1)S(=O)(=O)O)C=C2`: the cytotoxicity call was “inactive”.

On to `O=S(=O)(NCC[C@@H]1CC[C@H](NS(=O)(=O)c2cccc(Cl)c2)[C@@H](CO)O1)c1cccc(F)c1`, for which the cytotoxicity call is “inactive”.

In the case of `C[C@@H]1CN([C@@H](C)CO)C(=O)c2cc(NC(=O)Cc3cn(C)c4ccccc34)ccc2O[C@H]1CN(C)Cc1ccc(C(=O)Nc2ccccc2N)cc1`, the cytotoxicity call is “inactive”.

As to `COc1ccc(S(=O)(=O)Nc2ccc3c(c2)C(=O)N([C@@H](C)CO)C[C@@H](C)[C@H](CN(C)Cc2ccc(Cl)c(Cl)c2)OCCCC[C@@H](C)O3)cc1`, the cytotoxicity call is “active”.

Regarding `C[C@H](CO)N1C[C@H](C)[C@H](CN(C)CC2CCCCC2)Oc2c(NC(=O)Nc3ccc(F)cc3)cccc2C1=O`, the cytotoxicity call is “inactive”.

In the case of `C[C@H]1CN([C@@H](C)CO)C(=O)Cc2cc(NC(=O)Nc3ccc(C(F)(F)F)cc3)ccc2O[C@@H]1CN(C)C(=O)Nc1cccc2ccccc12`, the cytotoxicity call is “inactive”.

With `CCc1c(c/2[nH]c1/C=C/1\N=C(/C(=C/3\N=C(/C=C/4\N/C(=C2)C(=C4C)C=C)[C@@H](C)[C@@H]3CCC(=O)O)CC(=O)N[C@@H](CC(=O)O)C(=O)O)C(=C1C)C(=O)O)C`, the cytotoxicity call was “inactive”.

Take `COCCNCc1ccc(-c2cc3nccc(Oc4ccc(NC(=S)NC(=O)Cc5ccc(F)cc5)cc4F)c3s2)nc1`: the cytotoxicity call was “active”.

`C[C@@H]1CN([C@@H](C)CO)C(=O)c2cc(NC(=O)C3CCCCC3)ccc2O[C@@H](C)CCCCO[C@H]1CN(C)Cc1ccc2c(c1)OCO2`: the cytotoxicity call was “inactive”.

Regarding `C[C@H]1CN([C@@H](C)CO)C(=O)c2cc(C#Cc3ccccc3)cnc2O[C@H]1CN(C)C(=O)CCN1CCCCC1`, the cytotoxicity call was “inactive”.

As to `COCC(=O)N1C[C@]2(C1)CN([C@H](CO)c1c2c2ccc(cc2n1C)OC)C(=O)CN1CCOCC1`, the cytotoxicity call is “inactive”.

As for `C[C@@H]1CN([C@@H](C)CO)C(=O)c2cccc(NC(=O)CCCCCC(=O)Nc3ccccc3N)c2O[C@H]1CN(C)Cc1ccc(Cl)c(Cl)c1`, the cytotoxicity call is “inactive”.

In the case of `Clc1ccc(C(Cn2ccnc2)OCc2ccsc2Cl)c(Cl)c1` (centres undefined), the cytotoxicity call was “inactive”.

In the case of `CC1CC2C3CCC4=CC(=O)C=CC4(C)C3(Cl)C(O)CC2(C)C1(OC(=O)c1ccco1)C(=O)CCl` (centres undefined), the cytotoxicity call was “active”.

Consider `COc1ccc2c3c([nH]c2c1)[C@H](CO)N(C[C@]13CCN(CC1)CC1CCCCC1)C(=O)Nc1cccc(c1)F`, for which the cytotoxicity call is “active”.

Consider `CC(=O)Oc1ccccc1C(=O)Nc1ccccc1`, for which the cytotoxicity call is “inactive”.

For `CCOC(=O)[C@H]1C/C=C/C[C@H](C(=O)OCC)C(=O)O[C@H]2[C@@H](OC)O[C@H](CO)[C@@H](OC(=O)Nc3ccc4c(c3)OCO4)[C@@H]2OC1=O`, the cytotoxicity call is “active”.

On to `C[C@H]1CN([C@@H](C)CO)C(=O)c2cccc(NC(=O)CCCCCC(=O)Nc3ccccc3N)c2O[C@@H]1CN(C)Cc1ccccc1`, for which the cytotoxicity call is “active”.

Take `C[C@@H]1CCCCO[C@H](CN(C)Cc2ccc(Cl)c(Cl)c2)[C@H](C)CN([C@@H](C)CO)C(=O)c2cc(NC(=O)C3CCCCC3)ccc2O1`: the cytotoxicity call was “inactive”.

As for `COc1cccc(S(=O)(=O)N(C)C[C@H]2OCc3cn(nn3)CCCC(=O)N([C@H](C)CO)C[C@H]2C)c1`, the cytotoxicity call is “inactive”.

For the compound `C[C@@H]1CN([C@@H](C)CO)C(=O)Cc2cc(NC(=O)Cn3cnnn3)ccc2O[C@@H]1CN(C)Cc1ccncc1`, the cytotoxicity call was “inactive”.

With `C[C@@H]1CN([C@H](C)CO)C(=O)Cc2cc(NS(=O)(=O)c3ccc(Cl)cc3)ccc2O[C@H]1CN(C)Cc1ccc(C(=O)Nc2ccccc2N)cc1`, the cytotoxicity call was “inactive”.

`CC(C)c1c(O)ccc2c1CC[C@H]1C(C)(C)CCC[C@]21C`: the cytotoxicity call was “active”.

`C[C@@H]1CCCCO[C@@H](CN(C)C(=O)Cc2ccccc2)[C@H](C)CN([C@@H](C)CO)C(=O)c2cc(NS(=O)(=O)c3ccc(Cl)cc3)ccc2O1`: the cytotoxicity call was “inactive”.

Regarding `Cc1ccc(S(=O)(=O)N(C)C[C@@H]2Oc3ccc(NS(=O)(=O)c4cn(C)cn4)cc3C(=O)N([C@H](C)CO)C[C@@H]2C)cc1`, the cytotoxicity call was “inactive”.

For the compound `OC[C@@H]1CC[C@@H]2O[C@H](CCc3ccc(C#CCc4ccccc4)cc3)[C@H](n3cc(-c4ccccc4)nn3)C[C@@H]2O1`, the cytotoxicity call is “inactive”.

On to `C=CCC[C@@H](Cc1ccc(F)cc1)C(=O)OC[C@@H](Cc1c[nH]c2ccccc12)NC(=O)[C@@H](CC=C)CC(=O)N(CCO)Cc1ccccc1`, for which the cytotoxicity call was “active”.

For the compound `O=C(C[C@H]1CC[C@@H]2[C@H](COC[C@H](O)CN2S(=O)(=O)c2ccc(Cl)cc2)O1)NCCN1CCCCC1`, the cytotoxicity call is “inactive”.

Consider `Cc1ccc(S(=O)(=O)Nc2ccc3c(c2)C(=O)N([C@@H](C)CO)C[C@H](C)[C@H](CN(C)Cc2ccc(C(F)(F)F)cc2)O3)cc1`, for which the cytotoxicity call was “inactive”.

Regarding `C[C@@H]1CN([C@H](C)CO)C(=O)c2cc(NC(=O)Nc3ccc4c(c3)OCO4)ccc2O[C@@H]1CN(C)C(=O)Nc1cccc2ccccc12`, the cytotoxicity call is “active”.

`C[C@@H]1CN([C@@H](C)CO)C(=O)Cc2cc(NC(=O)Nc3ccc(F)cc3)ccc2O[C@H]1CN(C)CC1CCCCC1`: the cytotoxicity call is “inactive”.

Regarding `C[C@H](CO)N1C[C@H](C)[C@@H](CN(C)Cc2ccc(-c3ccccc3)cc2)Oc2c(NC(=O)Nc3ccc(F)cc3)cccc2C1=O`, the cytotoxicity call was “inactive”.
